Values joined by “and” are separate entries in the source; they are usually repeats but may differ in a detail not shown here. Equal values may be shown once. Records with an inconclusive call do not appear. The source holds several records for some structures; these can differ, active in one and inactive in another. Active and inactive are the calls of the source. Rule for the calls: active = hit-call score of the fitted dose curve at least 0.9, where 1 is the maximum; inconclusive = response in the unintended direction; inactive = score below 0.9.
Molecular target: Cellular tumor antigen p53 (Homo sapiens) (UniProt P04637)
Sequence (P04637 whole entry, looked up): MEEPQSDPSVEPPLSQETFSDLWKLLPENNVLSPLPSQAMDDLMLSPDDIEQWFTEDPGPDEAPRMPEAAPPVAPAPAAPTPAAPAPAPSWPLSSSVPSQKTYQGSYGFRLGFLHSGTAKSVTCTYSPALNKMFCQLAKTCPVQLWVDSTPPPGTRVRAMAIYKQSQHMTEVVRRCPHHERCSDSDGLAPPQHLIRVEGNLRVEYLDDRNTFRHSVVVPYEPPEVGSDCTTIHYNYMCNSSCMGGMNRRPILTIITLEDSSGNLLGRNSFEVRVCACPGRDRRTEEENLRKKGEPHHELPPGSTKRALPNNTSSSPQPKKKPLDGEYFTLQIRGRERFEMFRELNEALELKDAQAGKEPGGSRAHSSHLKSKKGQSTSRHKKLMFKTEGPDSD
Experiment: TOX21_p53_BLA_p2_ratio: Tox21 HCT-116 p53 Agonism Beta-lactamase Assay, Ratio, Phase 2 (AID 2283592)
Source text: TOX21_p53_BLA_p2 is a cell-based, single-readout assay that uses HCT116, a human intestinal cell line, […] in a 1536-well plate.TOX21_p53_BLA_p2_ratio is an assay readout measuring reporter gene via receptor activity and designed using inducible reporter (beta lactamase induction) detected with GAL4 b-lactamase reporter gene. The signal is derived from the ratio of cleaved (ch2) to uncleaved (ch1) reporter gene substrate used as the measure of target activity.Data from the assay component TOX21_p53_BLA_p2_ratio was analyzed into 1 assay endpoint. This assay endpoint, TOX21_p53_BLA_p2_ratio, was analyzed in the positive analysis fitting direction relative to DMSO as the negative control and baseline of activity. Using a type of inducible reporter, gain-of-signal activity can be used to understand changes in the reporter gene as they relate to the gene TP53. Furthermore, this assay endpoint can be referred to as a primary readout, because this assay has produced multiple assay endpoints and this ratio serves a reporter gene function to understand target activity. To generalize the intended target to other relatable targets, this assay endpoint is annotated to the DNA binding intended target family, where the subfamily is tumor suppressor.
Thawing Method: Place 14 mL of pre-warmed thaw medium into a 15 mL of conical tub. Remove the vial of cells to be thawed from liquid nitrogen and thaw rapidly by placing at 37C in a water bath with gentle agitation for 1-2 minutes. Decontaminate the vial by wiping with 70% ethanol before opening in a biological safety cabinet. Transfer the vial contents drop-wise into 14 mL of thaw medium in a sterile 15-mL conical tub. Centrifuge cells at 900 rpm for 4 minutes and resuspend in thaw medium. Transfer contents to the T75 tissue culture flask containing Thaw Medium and place flask in a humidified 37C/5% CO2 incubator. Switch to growth medium at first passage.Propagation Method: Aspirate medium, rinse once in DPBS, add 0.25% Trypsin/EDTA and swirl to coat the cell evenly. Add an equal volume of Growth Medium to inactivate Trypsin after 2-3 minutes incubation at 37C. Centrifuge cells at 900 rpm for 4 minutes and resuspend in growth medium. Cell should be passage or fed at least twice a week.Assay Protocol: Harvest cells from culture in growth medium and resuspend in assay medium. 2.2 Dispense 4000 cells/5 uL/well into 1536-well black/clear bottom plates using a Multidrop dispenser. After the cells were incubated at 37C for 5 hours, 23 nL of compounds dissolved in DMSO were transferred to the assay plate by a PinTool resulting in a 217-fold dilution. Incubate the plates for 16 hours at 37C, 5% CO2. Add 1 uL of 6X LiveBLAzer FRET B/G (CCF4-AM) Substrate Mixture to each well using a BioRAPTR dispenser and incubate the plates at room temperature for 2 hours. Measure fluorescence intensity at 460 and 530 nm emission and 405 nm excitation by an Envision detector. Data is expressed as the ratio of 460nm/530nm emissions. Add 4 uL of Cell-titer Glo to each well using BioRAPTR and incubate the plates at room temperature for 2 hours. Measure fluorescence intensity by a VewLux plate reader.

**Q.** How did the outcome turn out when `C#C[C@]1(O)CC[C@H]2[C@@H]3CCC4=CC(=O)CC[C@@H]4[C@H]3CC[C@@]21CC` was run?
**A.** The outcome was “inactive”.

**Q.** `CC(=O)[C@H]1CC[C@H]2[C@@H]3CCC4=CC(=O)CC[C@]4(C)[C@H]3CC[C@]12C` was tested. Which outcome did it give?
**A.** Its outcome is “inactive”.

**Q.** With `CC(C)(C)[C@@H](O)[C@@H](Cc1ccc(Cl)cc1)n1cncn1` as the molecule, how does the outcome read?
**A.** The outcome was “inactive”.

**Q.** How did the outcome turn out when `C#CCOC(=O)[C@@H](C)Oc1ccc(Oc2ncc(Cl)cc2F)cc1` was run?
**A.** Its outcome is “inactive”.

**Q.** With `CCOC(=O)c1ccc(O)cc1` as the molecule, how does the outcome read?
**A.** The outcome was “inactive”.

**Q.** For `CC1(C)C(C=C(Cl)Cl)C1C(=O)OCc1cccc(Oc2ccccc2)c1` (stereo not given), which outcome is on record?
**A.** Its outcome is “inactive”.

**Q.** With `N[C@@H](Cc1cc(I)c(Oc2ccc(O)c(I)c2)c(I)c1)C(=O)O` as the molecule, how does the outcome read?
**A.** Its outcome is “inactive”.

**Q.** And the AC50?
**A.** Its AC50 is 33.6 µM (active).

**Q.** With `CCNc1nc(N)nc(Cl)n1` as the molecule, how does the outcome read?
**A.** Its outcome is “inactive”.

**Q.** Which outcome does the source give for `COC(=O)CSc1cc(N=c2sc(=O)n3n2CCCC3)c(F)cc1Cl` here?
**A.** Its outcome is “inactive”.

**Q.** For `CCC(C)OC(=O)N1CCCCC1CCO` (stereo not given), which outcome is on record?
**A.** The outcome was “inactive”.

**Q.** With `CCOC(=O)NCCOc1ccc(Oc2ccccc2)cc1` as the molecule, how does the AC50 read?
**A.** Its AC50 is 38.1 µM (active).

**Q.** How did the AC50 turn out when `O=C(O)C1(C(=O)Nc2ccc(Cl)cc2Cl)CC1` was run?
**A.** The AC50 was 18.6 µM (active).

**Q.** With `O=C(c1ccc(O)cc1O)c1ccc(O)cc1O` as the molecule, how does the AC50 read?
**A.** Its AC50 is 73.1 µM (active).

**Q.** And the outcome?
**A.** Its outcome is “inactive”.

**Q.** `c1ccc(Nc2ccccc2)cc1` was tested. Which outcome did it give?
**A.** Its outcome is “inactive”.

**Q.** With `CC(C)(c1ccc(O)cc1)c1ccc(O)cc1` as the molecule, how does the outcome read?
**A.** Its outcome is “inactive”.

**Q.** And the AC50?
**A.** Its AC50 is 85.6 µM (active).

**Q.** How did the outcome turn out when `OB(O)O` was run?
**A.** The outcome was “inactive”.

**Q.** With `CC(=O)S[C@@H]1CC2=CC(=O)CC[C@]2(C)[C@H]2CC[C@@]3(C)[C@@H](CC[C@@]34CCC(=O)O4)[C@H]12` as the molecule, how does the outcome read?
**A.** Its outcome is “inactive”.

**Q.** What about the AC50 of the same molecule?
**A.** The AC50 was 15.8 µM (active).

**Q.** `CCCOC(=O)NCCCN(C)C` was tested. Which outcome did it give?
**A.** Its outcome is “inactive”.

**Q.** For `Oc1ccc(C(c2ccc(O)cc2)C(Cl)(Cl)Cl)cc1`, which AC50 is on record?
**A.** The AC50 was 72.9 µM (active) and 69.1 µM (active).

**Q.** How did the outcome turn out when `CC(C)CCCCCCc1ccc(O)cc1` was run?
**A.** Its outcome is “inactive”.

**Q.** Which AC50 does the source give for `CCCCCCC(C)OC(=O)COc1nc(F)c(Cl)c(N)c1Cl` (stereo not given) here?
**A.** Its AC50 is 82.3 µM (active).

**Q.** With `Cc1nn(C)c(Oc2ccccc2)c1C=NOCc1ccc(C(=O)OC(C)(C)C)cc1` as the molecule, how does the AC50 read?
**A.** Its AC50 is 0.0043 µM (active).

**Q.** How did the outcome turn out when `CCCCC(CC)CN1C(=O)C2C3C=CC(C3)C2C1=O` (stereo not given) was run?
**A.** Its outcome is “inactive”.

**Q.** How did the outcome turn out when `CN(C)C(=O)Nc1ccc(Cl)c(Cl)c1` was run?
**A.** Its outcome is “inactive”.

**Q.** Which outcome does the source give for `CCN(Cc1c(F)cccc1Cl)c1c([N+](=O)[O-])cc(C(F)(F)F)cc1[N+](=O)[O-]` here?
**A.** The outcome was “inactive”.

**Q.** How did the outcome turn out when `COc1nc(C)nc(NC(=O)NS(=O)(=O)c2ccccc2OCCCl)n1` was run?
**A.** The outcome was “inactive”.

**Q.** Which outcome does the source give for `CCCN(CCC)C(=O)SCC` here?
**A.** Its outcome is “inactive”.

**Q.** `COC(=O)c1ccc(I)cc1S(=O)(=O)NC(=O)Nc1nc(C)nc(OC)n1` was tested. Which outcome did it give?
**A.** The outcome was “inactive”.

**Q.** How did the AC50 turn out when `CCCN(CCC)c1c([N+](=O)[O-])cc(C(F)(F)F)c(N)c1[N+](=O)[O-]` was run?
**A.** The AC50 was 37.8 µM (active).

**Q.** With `CSC(=O)c1cccc2nnsc12` as the molecule, how does the outcome read?
**A.** The outcome was “inactive”.

**Q.** `CCOC(=O)C(C)Oc1ccc(Oc2nc3ccc(Cl)cc3o2)cc1` (stereo not given) was tested. Which outcome did it give?
**A.** Its outcome is “inactive”.

**Q.** With `CCOC(=O)COc1cc(-n2ncc(C(F)(F)F)c(C)c2=O)c(F)cc1Cl` as the molecule, how does the outcome read?
**A.** Its outcome is “inactive”.

**Q.** For `CCCCC(CC)COC(=O)c1ccccc1C(=O)O` (stereo not given), which outcome is on record?
**A.** The outcome was “inactive”.

**Q.** `COCCO` was tested. Which outcome did it give?
**A.** The outcome was “inactive”.

**Q.** `C[C@]12CC[C@@H]3c4ccc(O)cc4C[C@@H](CCCCCCCCCS(=O)CCCC(F)(F)C(F)(F)F)[C@H]3[C@@H]1CC[C@@H]2O` (stereo not given in full) was tested. Which outcome did it give?
**A.** Its outcome is “inactive”.

**Q.** How did the AC50 turn out when `O=C(Nc1ccc([N+](=O)[O-])cc1Cl)c1cc(Cl)ccc1O` was run?
**A.** The AC50 was 234 nM (active) and 140 nM (active).
